Screening results (PubChem BioAssay)
Shiga inhibitor – inhibitors of Shiga toxin in Vero cells; AID 2315; 290,000 tested, 9.2% active; inhibition, % at 38.7 µM; Vero cells, Shiga toxin protein synthesis inhibition reporter; in the data active means inhibition mostly above about 28%, no sharp cut-off; inactive means mostly below about 43%; further: 0% is about no effect
Pf growth 48h – inhibits P. falciparum growth in the first generation, 48 h; P. falciparum luciferase growth in erythrocytes, 48 h; Potency, µM (highest dose often 28.7 µM), inactives show top-dose activity change, negative = inhibition, most hits filed as inhibitors; 310,000 tested, 5.9% active; AID 504832; further: potency means the concentration at half of the fitted maximal effect; on the % scale 0 is the no-effect control and ±100 the full control effect
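Firefly luciferase activity from engineered P. falciparum reports growth; inhibitors lower the luminescent signal. Cultures contained 2% hematocrit erythrocytes at 0.1% final parasitemia.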
HCMV inh – blocks human cytomegalovirus replication | activity change, negative = inhibition, % at 57.5 µM | HFF cells, HCMV-luciferase reporter, 72 h; active compounds read low | AID 1259415 | 410,000 tested, 4.5% active; in the data active means activity change below about -60%; inconclusive means no clear call, values can overlap the other calls; inactive means above about -39%; further: on the % scale 0 is the no-effect control and ±100 the full control effect
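Two-dose cell screen: HFF monolayers treated with compounds and infected with luciferase-expressing HCMV at 1 PFU/cell, 72 h at 37C, then lysed for luciferase measurement.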
Pf growth 96h – P. falciparum growth inhibition at 96 hour, primary screen for plastid delayed-death inhibitors | AID 504834 | 320,000 tested, 6.9% active | P. falciparum luciferase reporter growth, 96 h | Potency, µM (series often up to 28.7 µM), inactives show top-dose activity change, negative = inhibition, most hits filed as inhibitors; further: potency means the concentration at half of the fitted maximal effect; on the % scale 0 is the no-effect control and ±100 the full control effect
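Compounds incubated with erythrocytes infected by luciferase-expressing P. falciparum (2% hematocrit, 0.05% parasitemia final) for 96 hours, 37 C in 5% CO2. Growth inhibition scored as decreased luciferase luminescence.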
Cycloheximide cs – affects cycloheximide protein synthesis inhibition readout, counter-screen. cell reporter, cycloheximide protein synthesis inhibition counterscreen. max response, %. 300,000 tested, 12% active. AID 2314; in the data active means max response mostly above about 13%, no sharp cut-off; inactive means mostly below about 14%; further: read at 38.3 µM for the half of the compounds with a filed dose; 0% is about no effect
* hit, by the source's call; ? = inconclusive; / = not tested or not shown; + = active, no number; [ ] = dose if it differs, or a comment. Sampled rows, rich in hits. Any-hit rate of the full collection: about 20%. Unless noted, the call rests on the fitted dose curve; in most records, active means well fitted inhibition curve with a large enough effect; inconclusive means small, poorly fitted or top-dose-only effect, or another doubt; inactive means no such curve, though single readings can be large or run the other way.

SMILES	Shiga inhibitor	Pf growth 48h	HCMV inh	Pf growth 96h	Cycloheximide cs
Fc1ccccc1N=C1NN=C(c2ccccc2)CS1	138*	?	-98*	-44%	53*
CC[C@@H]1C/C=C\Cc2ccccc2[C@@H](C(=O)C[C@@H](O)CC(C)=O)OC1=O	/	/	-10	/	/
Cc1ccc(-c2ccc(SCC(=O)NC3CCCC3)nn2)cc1	8	2%	3	19%	4
Cc1ccc(S(=O)(=O)N(C)C)cc1NC(=S)NNC(=O)C(N)=O	-5	1%	-7	42%	-4
Cn1ccnc1SCC(=O)Nc1cccc(C(F)(F)F)c1	41	36%	-1	?	20
CC1Cc2ccccc2N1CC(=O)NC(c1ccccc1)c1ccccc1 (stereo not given)	-11	10µM*	?	6.6µM*	-1
O=C1NC(=O)C(=Cc2ccc(SC3CCCCC3)o2)C(=O)N1	51*	23%	172	-38%[5.75 µM]	12
O=C(Nc1ccc(N2CCCC2)cc1)c1cc(Cl)ccc1Cl	/	30%	41	?	13*
Cc1cc(NC(=O)CSCC(=O)N(c2ccc(F)cc2)C(C(=O)NC2CCCCC2)c2ccc(O)c(O)c2)no1 (stereo not given)	-3	?	-7	15µM*	-1
CC(=O)c1cc(C)ccc1OC(=O)c1cccnc1	-7	-23%	37	9.3µM*	1
COc1ccc(-c2oc3c(OC)c(OC)c(OC)c(O)c3c(=O)c2OC)cc1OC	-15	?	?	3.3µM*	-3
COc1cc(Cl)ccc1OCc1cc(C(=O)N2CCCCCCC2)no1	84*	0%	0	16%	43*
CCC(C(=O)OCC(=O)N(CCOC)c1c(N)n(Cc2ccccc2)c(=O)[nH]c1=O)c1ccccc1 (stereo not given)	-11	-6%	-10	?	-2
O=C(Oc1ccc(-c2cn3c(n2)SCC3)cc1)c1ccccc1	11	-16%	-3	/	12*
Cn1ccc2cc(S(=O)(=O)N3CCN(C(=O)Nc4ccc(F)cc4F)CC3)ccc21	/	/	-1	/	/
COc1ccc(NC(=O)c2ccccc2NC(=O)C2CC=CCC2C(=O)O)cc1 (stereo not given)	88*	15%	32	12%	41*
COc1ccc(Cn2c(SCC(=O)Nc3ccc(OC)cc3)nc3ccccc32)cc1	/	/	-19	/	/
COc1ccc(C(=O)OCC(=O)N2CCCC2=O)c(OC)c1	75*	30%	-11	41%	33*
COc1ccccc1N1CC(C)(C)C(=O)N(C(=O)c2ccc(C)cc2)C1=S	22	50%	-8	77%	6
CCCCOc1ccc(C(=O)NCCc2cccs2)cc1	123*	403%	/	?	43*
NNC(=O)c1cncc(Br)c1	37	28%	1	48%	6
COc1ccc(C)cc1NC(=O)CSc1ccc(-c2sc(C)nc2C)nn1	-5	12µM*	-30	1%	-2
CS(=O)(=O)c1ccc(C(=O)NCCN2C(=O)S/C(=C\c3cccnc3)C2=O)cc1[N+](=O)[O-]	8	5.2µM*	-114*	?	31*
COc1ccc(NC(=S)NCCc2ccc(Cl)cc2)c(OC)c1	-13	-12%	-27	?	-1
O=C(c1cccc(S(=O)(=O)N2CCCC2)c1)N1CCN(c2ccccc2)CC1	16	-14%	-16	/	-1
SMILES	Shiga inhibitor	Pf growth 48h	HCMV inh	Pf growth 96h	Cycloheximide cs
CCO[C@H]1OC(C(=O)N2CCN(C)CC2)=C[C@@H](C)[C@@H]1CCCO	18	46%	-97*	59%	1
CC1CC(C)CN(CCCNC(=O)c2cn(C)c3ccc(S(=O)(=O)N4CCCC4)cc3c2=O)C1 (stereo not given)	-2	4%	4	4%	6
CCn1c(=O)cc(OCC(=O)N(C)c2ccc(OC)cc2)c2ccccc21	/	/	-72*	/	/
O=C(O)c1ccc(COc2ccccc2Cl)cc1	145*	-3%	47	/	29*
CC1=C(C#N)C(c2cccnc2)C2=C(N1)c1ccccc1C2=O (stereo not given)	-18	0%	-28	1%	5
CCOc1ccc(NC(=O)Cn2cc(C(=O)c3ccccc3)c(=O)c3cc4c(cc32)OCO4)cc1	/	/	17	/	/
COc1cccc(OCc2cc(C(=O)N3CCC(c4ccncc4)CC3)no2)c1	-3	6%	-89*	-26%	15
Cc1cc(OCC(=O)OCC(=O)c2ccc[nH]2)ccc1Cl	/	-2%	-3	0%	/
CC(=O)c1ccc(OCCCC(=O)Nc2cccc(S(=O)(=O)N(C)C)c2)cc1	1	-1%	-4	-5%	-2
COc1ccc(CCNC(=O)c2ccc3c(c2)S(=O)(=O)N=C2CCCCCN23)cc1	/	?	-21	?	/
COc1ccc(N2C(=O)c3ccc(C(=O)OC(C)C)cc3C2=O)cc1	14	9%	12	?	-3
O=C(NN=C1CCCC1)c1ccc(Br)cc1	-2	15%	60	171%	-1
NC(=O)c1ccc([N+](=O)[O-])cc1Cl	/	?	/	11µM*	/
O=C(CSc1cccc[n+]1[O-])Nc1cc(S(=O)(=O)N2CCOCC2)ccc1N1CCOCC1	14	-2%	5	-6%	49*
Cc1ccc2c(C)c(C(=O)N(C)Cc3nccn3C)oc2c1C	-7	19%	-16	-18%	-2
Cc1ccc(-c2onc(C)c2C)cc1S(=O)(=O)NC1CCCCC1	/	/	85	/	/
O=c1c(C=NCCCO)c(-c2ccccc2)[nH]n1-c1nc2ccccc2s1	39*	6%	-14	26%	28*
CCCCOc1ccc(S(=O)(=O)N2CCN(c3ccc(N4CCN(CC)CC4)nn3)CC2)cc1	/	12µM*	-13	?	/
O=C(COc1ccc(Br)cc1)N1CCN(c2ccccc2)CC1	-10	/	4	4.7µM*	-3
O=C(C1CCC1)N1CCN(c2ccc(C(F)(F)F)cc2[N+](=O)[O-])CC1	-13	-25%	-34	-2%	7
Cc1cccc2cncc(OCc3nnc(SC(F)F)n3C)c12	-10	-4%	22	1%	0
CCN(CCn1cccn1)C(=O)CCc1nnc(CCCc2ccccc2)o1	99*	-5%	23	32%	36*
O=C(Nc1ccccc1)C1Cc2ccccc2CN1C(=O)c1ccco1 (stereo not given)	104	/	105	?	57*
COC(=O)C(/C=N/O)NC(=O)c1ccccc1 (stereo not given)	-8	?	?	?	-1
C#CCOCCOCCOCCNc1nc(N2CCN(C(=O)CCCCCCCCCCNC(=O)Cn3cc(CCCCCN)nn3)CC2)nc(N2CCN(C(=O)CCCCCCCCCCNC(=O)[C@@H](CCSC)n3cc(CCO)nn3)CC2)n1	/	1.2µM*	/	1µM*	/
Oc1ccc(/C=N/Nc2ccccc2)cc1	24	-23%	-5	-17%	1
COC(=O)c1sccc1NC(=O)Nc1cccc(C)c1C	11	23%	-34	4.1µM*	10
